BoNT F protease = BoNT/F light chain protease inhibitors, primary screen, biochemical, flow cytometry, MLPCN library; Multiplex microsphere protease cleavage assay; inhibition, % at 10 µM; 0.22% of 360,000 active; in the data active = inhibition above about 35%, passing the limit was not always enough; inconclusive = no clear call, values can overlap the other calls; note: plate controls were buffer without enzyme for full effect and enzyme alone for no effect
Anthrax LF inh2 = Bacillus anthracis LF protease inhibitors, primary screen, biochemical, multiplex microsphere, MLPCN library. Lethal factor (Bacillus anthracis), P15917. multiplex microsphere protease cleavage assay. inhibition, % at 10 µM. 0.12% of 360,000 active. AID 588501, 2011; note: plate controls were buffer without enzyme for full effect and enzyme alone for no effect
BoNT-A LC inh2 = BoNT/A light chain protease inhibitors, primary screen, biochemical, flow cytometry, MLPCN library | Botulinum neurotoxin type A light chain protease (Clostridium botulinum A str. ATCC 3502) | multiplex microsphere protease substrate cleavage | inhibition, % at 10 µM | 0.17% of 360,000 active; note: plate controls were buffer without enzyme for full effect and enzyme alone for no effect
Bead autofluor = counter-screen for toxin protease inhibitors: compound fluorescence; 3.1% of 360,000 active; fluorescence intensity (no concentration beside the values); compound autofluorescence counterscreen, microsphere flow cytometry; active compounds read high; in the data active = fluorescence intensity above about 16000; inconclusive = no clear call, values can overlap the other calls
An asterisk follows results filed as active; u = inconclusive. In the library only some 3.5% were active in any assay of this set; here they are far more common. Cut-off read from the data, not from the text of the source, unless noted: active = inhibition above about 30%; inconclusive = no clear call, values can overlap the other calls; inactive = below that.

SMILES | BoNT F protease | Anthrax LF inh2 | BoNT-A LC inh2 | Bead autofluor
Cc1cc(C)nc(Nc2ccc(Cl)cc2C)n1 | u | 21.4 | -4.6 | 3828
COc1cccc(OC)c1OCCCc1c(C)n[nH]c1C | -14.4 | -2.4 | -1.0 | 10100
CC1CCN(C(=S)c2ccc(O)cc2)CC1 | -0.1 | -1.9 | 0.7 | 22756*
Cc1cccc(NC(=O)c2ccc(N3CCCCC3)c([N+](=O)[O-])c2)n1 | -7.3 | -3.0 | u | 24725*
Cc1ccc2nsnc2c1NS(=O)(=O)c1c(C)ccc2nsnc12 | -7.0 | -0.2 | -3.4 | 22309*
COC(=O)c1c(-c2ccccc2)csc1N | 19.1 | -1.5 | 1.0 | u
COc1ccccc1C(=O)N(CN1CCCC1=O)c1cccc(Cl)c1 | 2.4 | -1.8 | 0.7 | 22324*
CC(=O)Nc1ccc(NC(=O)C2CCCN(c3ncccn3)C2)cc1 (configuration not stated) | 0.7 | -0.4 | -0.8 | 4477
O=C(CN1C(=O)COc2ccc(Cl)cc21)Nc1ccc2c(c1)OCCO2 | -6.2 | 0.8 | u | 17358*
O=C(Cn1c(-c2ccccc2)noc1=O)Nc1ccc(S(=O)(=O)N2CCOCC2)cc1 | -5.8 | -4.9 | 0.2 | 10369
CCN(CC)C(=O)Cn1cc(S(=O)(=O)CC(=O)Nc2ccccc2F)c2ccccc21 | 6.0 | -0.7 | -2.1 | 6062
CCN(CC)S(=O)(=O)c1ccc2c(c1)nc(SCC(=O)N(C)C1CCS(=O)(=O)C1)n2CC (configuration not stated) | -0.6 | 0.8 | 1.1 | 6148
Cc1cc(/C=C2/SC(=S)N(c3cccc(C(F)(F)F)c3)C2=O)c(C)n1-c1cccnc1 | 83.5* | 45.5* | 53.4* | 11089
CCOc1ccc(Br)cc1S(=O)(=O)N1CC(C)OC(C)C1 (configuration not stated) | 20.8 | -21.2 | 12.3 | 15484
Cc1ccc(-n2ncc3c(NCc4ccccn4)ncnc32)c(C)c1 | -18.9 | -4.1 | -0.6 | 4026
COc1ccc(Cl)c(NC(=O)C/C(C)=N/NC(=O)CCc2ccccc2)c1 | 0.0 | 0.8 | 2.9 | 5127
Cc1ccc(-n2c(Cc3ccccc3)nnc2SCC(=O)NNC(=O)Cc2ccccc2)cc1 | -2.7 | -3.0 | 0.1 | 16282*
CC1CCCC(NC(=O)CSc2nnc(-c3cccnc3)n2N)C1C (configuration not stated) | 10.0 | 3.0 | 0.7 | 18627*
COC(=O)c1cc(OC)c(OC)cc1NC(=S)N1CCCCC1 | 7.7 | 2.0 | 5.3 | 20422*
COc1cnc(SCc2c(Cl)cccc2Cl)nc1Cl | -7.1 | -6.7 | -3.4 | 20944*
CCSc1nc(O)c(CC)c(=O)n1C(C)CC (configuration not stated) | 2.9 | 0.4 | 0.2 | 22314*
Cc1nc(C(=O)Nc2cc(Cl)ccc2Cl)nn1-c1cc(OC(C)C)c(Cl)cc1Cl | 1.2 | -1.0 | -0.6 | 24341*
CSc1ccc(/C=N/n2c(C)nnc2C)cc1 | 0.8 | -2.1 | -0.1 | 2027
CS(=O)(=O)N1CCCC(C(=O)Nc2cccc(F)c2)C1 (configuration not stated) | u | 6.8 | -0.9 | 3164
CCOC(=O)[C@]12CCCC=C1N(Cc1cccc3ccccc13)C(=O)[C@H](CC(=O)N1CCN(C(=O)C3CC3)CC1)C2 | -1.2 | 2.8 | 0.4 | 5453
SMILES | BoNT F protease | Anthrax LF inh2 | BoNT-A LC inh2 | Bead autofluor
CCOc1cccc(-c2nnc(SCC(=O)Nc3cccc(OC)c3)n2N)c1 | 2.5 | -2.9 | 0.9 | 21734*
C=CCn1c(=O)/c(=C/c2ccc(O)cc2)s/c1=C(/C#N)c1nnc2n1CCCCC2 | 15.2 | -0.1 | 1.5 | 9229
CCOC(=O)c1cnc(NCc2ccccc2)nc1C | -1.4 | -2.7 | -0.2 | 16359*
CC1=C(C(=O)Nc2cc(C)ccc2C)C(c2cccs2)NC(=S)N1 (configuration not stated) | -6.3 | 0.1 | -4.6 | 21275*
O=C(CCc1ccc(S(=O)(=O)N2CCOCC2)cc1)Nc1nccs1 | -0.2 | -4.4 | 0.0 | 2844
COC(=O)c1cc(OC)c(OC)cc1NC(=S)N1CCC(C(N)=O)CC1 | -6.0 | -3.0 | -4.5 | 17588*
Cc1cc(C)n2nc(SCC(=O)N3CCN(c4ccccc4)CC3)nc2n1 | -0.9 | -6.6 | 0.7 | 3658
O=C(COc1cc(F)ccc1[N+](=O)[O-])NCCN1C(=O)CSC1=O | 0.8 | -0.4 | -0.7 | 3062
COc1ccc(NC(=O)CSc2nnc(-c3ccccn3)n2-c2ccccc2)cc1OC | 6.0 | -5.1 | 5.9 | 20651*
Cc1c(OCc2nn[nH]n2)ccc2c3c(c(=O)oc12)CCC(C)C3 (configuration not stated) | -1.2 | -9.9 | u | 22299*
Cc1ccc(C(=O)Nn2c(O)c(C=C3N=c4ccccc4=N3)sc2=S)cc1 | 64.2* | 69.0* | 77.5* | 6339
COC(=O)c1ccc(NC(=O)CSCc2ccc(C)cc2)cc1 | 0.5 | -3.5 | 1.0 | 22818*
COc1ccc(C2C(=O)N(CCc3ccccc3)CC(=O)N2C2CCCCC2)cc1 (configuration not stated) | -5.5 | -3.8 | -3.3 | 25113*
CCc1c(C(=O)Nc2ncn(Cc3cccc(C)c3)n2)csc1C | -0.4 | -6.2 | u | 16518*
O=C(CN(Cc1ccco1)C(=O)c1ccc(F)cc1F)Nc1ccccc1C(F)(F)F | 3.7 | -5.1 | 2.0 | 6714
Oc1ccc(Cl)cc1CNc1ccc(Br)cn1 | -5.2 | -7.3 | -3.1 | 23615*
c1coc(Cn2c(SCc3nc4ccccc4[nH]3)nnc2-c2cccs2)c1 | 3.0 | 1.0 | 2.5 | 18667*
CC1(C)CC(=O)C=C(c2ccc(Oc3ccccc3)cc2)C1=O | -1.1 | 4.0 | 1.9 | 3621
CC1=C(C(N)=O)C(c2ccc(Cl)cc2Cl)n2ncnc2N1 (configuration not stated) | -1.8 | -0.7 | -0.4 | 21777*
CC(=O)C1=C(c2ccccc2)N(C(C)=O)n2c(C)nnc2S1 | -1.2 | -0.6 | -0.2 | 2492
Cc1nc(SCc2c(F)cccc2Cl)n[nH]1 | 8.1 | -3.1 | 5.8 | 19718*
Cc1nn(C)c(C)c1NS(=O)(=O)c1ccccc1Cl | 2.5 | -1.4 | 1.5 | 2910
COc1ccc(-c2noc(C3CCCN(S(=O)(=O)c4ccc(C)c(Cl)c4)C3)n2)cc1OC (configuration not stated) | -13.8 | -0.5 | -0.7 | 10387
O=C(CSc1nnc(-c2cccnc2)n1Cc1ccco1)Nc1cccc(O)c1 | -3.8 | -1.1 | -0.6 | 4548
CSc1ccccc1C(=O)Nc1cccc([N+](=O)[O-])c1 | 1.7 | -1.6 | -0.4 | 4563
SMILES | BoNT F protease | Anthrax LF inh2 | BoNT-A LC inh2 | Bead autofluor
CC(=O)Nc1ccc(C(=O)CN2C(=O)NC3(CCCc4ccccc43)C2=O)c(F)c1 (configuration not stated) | 0.1 | 2.4 | -0.3 | 3418
COc1ccc(OCC(=O)Nc2cccc(-c3nc4ccccc4[nH]3)c2)cc1 | -2.6 | -2.6 | u | 24148*
CNS(=O)(=O)c1ccc(CCC(=O)N2CCOCC2)cc1 | u | -5.8 | 2.7 | 3301
CCn1c2ccccc2c2cc(NC(=O)CSc3nnc(-c4ccc(OC)cc4)n3N)ccc21 | -2.3 | -2.4 | -1.7 | 24502*
Cc1ccc(CSc2nnc(-c3ccc(S(=O)(=O)N4CCCC4)cc3)o2)cc1 | -5.1 | -5.9 | 0.5 | 22758*
CCC1(CC)NC(=O)N(CC(=O)OC(C)C(=O)Nc2ccccc2OC)C1=O (configuration not stated) | 9.1 | -3.0 | 9.9 | u
O=C(Nc1ccc(Cl)cc1)N(Cc1cccnc1)Cc1ccco1 | -5.2 | -6.2 | -1.2 | 9511

From PubChem BioAssay
